Reference: the supplement of paper PMC9801561
± gives the standard deviation of the averaged measurements.

What was measured:
[1] = system: Escherichia coli Nissle 1917; assay: area under OmniLog respiration curve over 48 h (OmniLog units x h); higher = more growth / nutrient utilisation; extreme values may be limits of the assay; conditions: incubation: 48 h, 37 °C
[2] = system: Escherichia coli Nissle 1917; assay: DuctApe activity index of respiration/growth curve (0 no growth to 9 maximum) (index 0-9); higher = more growth / nutrient utilisation, active = 3 or more; extreme values may be limits of the assay; conditions: incubation: 48 h, 37 °C
[3] = nutrient role: C-Source, carboxylic acid
[4] = nutrient role: sole sulfur source (pyruvate carbon)
[5] = nutrient role: sole nitrogen source (pyruvate carbon)
[6] = nutrient role: C-Source, carbohydrate
[7] = nutrient role: N-Source, inorganic
[8] = nutrient role: sole phosphorus source (pyruvate carbon)
[9] = nutrient role: C-Source, amino acid
[10] = nutrient role: C-Source, alcohol
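For DuctApe activity index of respiration/growth curve (0 no growth to 9 maximum) in this document: biolog PM4 phosphorus and sulfur plates, tetrazolium violet dye reduction read in the OmniLog every 15 min, kinetic curves scored by DuctApe, each plate run in triplicate.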

Question: With `CC(N)=O` [Acetamide] as the molecule, how does the “area under OmniLog respiration curve” value ([1]; nutrient role: C-Source, amide) read?
Answer: 9.31 ± 7.2

Question: And the DuctApe activity index ([2]; nutrient role: C-Source, amide)?
Answer: 0 (inactive)

Question: Which results are given for `NC(=O)[C@H]1O[C@@H](O)[C@H](O)[C@@H](O)[C@@H]1O` [Glucuronamide]?
Answer: area under OmniLog respiration curve ([1]; nutrient role: C-Source, amide): 33.5 ± 50; DuctApe activity index ([2]; nutrient role: C-Source, amide): 0.333 (inactive)

Question: Which “area under OmniLog respiration curve” value [1, 3] does the source give for `NCCCC(=O)O` [g-Amino-N-Butyric acid] here?
Answer: 4.72

Question: What about the DuctApe activity index [2, 3] of the same molecule?
Answer: 0 (inactive)

Question: Which results are given for `CSCC[C@H](N)C(=O)O` [L-Methionine]?
Answer: area under OmniLog respiration curve [1, 4]: 6300 ± 150; DuctApe activity index [2, 4]: 7 (active)

Question: Which results are given for `CSCC[C@H](NC(=O)CN)C(=O)O`?
Answer: area under OmniLog respiration curve [1, 4]: 5820 ± 90; DuctApe activity index [2, 4]: 7 (active)

Question: For `CSCCC(NC(C)=O)C(=O)O` (racemic) [N-Acetyl-D,L-Methionine], which “area under OmniLog respiration curve” value [1, 4] is on record?
Answer: 5080 ± 220

Question: What about the DuctApe activity index [2, 4] of the same molecule?
Answer: 7 (active)

Question: Which “area under OmniLog respiration curve” value [1, 4] does the source give for `O=S1(=O)CCCC1` [Tetramethylene Sulfone] here?
Answer: 615 ± 500

Question: What about the DuctApe activity index [2, 4] of the same molecule?
Answer: 0 (inactive)

Question: Which results are given for `NCCCC[C@@H](N)C(=O)O` [D-Lysine]?
Answer: area under OmniLog respiration curve [1, 5]: 23.1 ± 23; DuctApe activity index [2, 5]: 0.667 (inactive)

Question: Which “area under OmniLog respiration curve” value [1, 3] does the source give for `O=C(O)[C@]1(O)C[C@@H](O)[C@@H](O)[C@H](O)C1` [Quinic acid] here?
Answer: 4.72

Question: And the DuctApe activity index [2, 3]?
Answer: 0 (inactive)

Question: For `O=C1O[C@H](CO)[C@@H](O)[C@H]1O` [D-Ribono-1,4-Lactone], which “area under OmniLog respiration curve” value [1, 3] is on record?
Answer: 4.72

Question: What about the DuctApe activity index [2, 3] of the same molecule?
Answer: 0 (inactive)

Question: Which “area under OmniLog respiration curve” value [1, 6] does the source give for `OC[C@@H](O)[C@@H](O)[C@H](O)[C@@H](O)CO` [D-Sorbitol] here?
Answer: 8340 ± 910

Question: What about the DuctApe activity index [2, 6] of the same molecule?
Answer: 8.33 (active)

Question: `OC[C@H]1O[C@@H](Oc2ccc(O)cc2)[C@H](O)[C@@H](O)[C@@H]1O` [Arbutin] was tested. Which “area under OmniLog respiration curve” value [1, 6] did it give?
Answer: 4.72

Question: And the DuctApe activity index [2, 6]?
Answer: 0 (inactive)

Question: What does the source list for `O=NO` [Nitrite]?
Answer: area under OmniLog respiration curve [1, 7]: 122 ± 150; DuctApe activity index [2, 7]: 0.667 (inactive)

Question: Which “area under OmniLog respiration curve” value ([1]; nutrient role: C-Source, ester) does the source give for `COC(=O)[C@@H](C)O` [D-Lactic acid Methyl Ester] here?
Answer: 7990 ± 370

Question: What about the DuctApe activity index ([2]; nutrient role: C-Source, ester) of the same molecule?
Answer: 8 (active)

Question: For `C[C@H](N)C(=O)N[C@@H](CC(=O)O)C(=O)O`, which “area under OmniLog respiration curve” value [1, 5] is on record?
Answer: 9150 ± 1000

Question: What about the DuctApe activity index [2, 5] of the same molecule?
Answer: 8.67 (active)

Question: Which “area under OmniLog respiration curve” value [1, 5] does the source give for `C[C@H](N)C(=O)N[C@@H](Cc1cnc[nH]1)C(=O)O` here?
Answer: 6900 ± 1400

Question: What about the DuctApe activity index [2, 5] of the same molecule?
Answer: 7.67 (active)

Question: For `Nc1ncnc2c1ncn2[C@@H]1O[C@H](COP(=O)(O)O)[C@@H](O)[C@H]1O` [Adenosine 5`-Monophosphate], which “area under OmniLog respiration curve” value [1, 8] is on record?
Answer: 9380 ± 770

Question: And the DuctApe activity index [2, 8]?
Answer: 8.67 (active)

Question: For `O=C(O)[C@H](O)[C@@H](O)[C@H](O)[C@H](O)COP(=O)(O)O` [6-Phospho-Gluconic acid], which “area under OmniLog respiration curve” value [1, 8] is on record?
Answer: 9360 ± 510

Question: What about the DuctApe activity index [2, 8] of the same molecule?
Answer: 9 (active)

Question: With `O=P(O)(O)CP(=O)(O)O` [Methylene Diphosphonic acid] as the molecule, how does the “area under OmniLog respiration curve” value [1, 8] read?
Answer: 618 ± 470

Question: And the DuctApe activity index [2, 8]?
Answer: 0.667 (inactive)

Question: With `O=C(O)C[C@H](O)C(=O)O` [L-Malic acid] as the molecule, how does the “area under OmniLog respiration curve” value [1, 3] read?
Answer: 8910 ± 230

Question: And the DuctApe activity index [2, 3]?
Answer: 8.67 (active)

Question: With `CSC[C@H](N)C(=O)O` [S-Methyl-L-Cysteine] as the molecule, how does the “area under OmniLog respiration curve” value [1, 4] read?
Answer: 17.8 ± 23

Question: What about the DuctApe activity index [2, 4] of the same molecule?
Answer: 0.333 (inactive)

Question: How did the “area under OmniLog respiration curve” value [1, 8] turn out when `N[C@@H]1[C@@H](O)[C@H](O)[C@@H](COP(=O)(O)O)O[C@@H]1O` [D-Glucosamine-6-Phosphate] was run?
Answer: 9120 ± 620

Question: And the DuctApe activity index [2, 8]?
Answer: 8.67 (active)

Question: What does the source list for `N[C@H](CCC(=O)O)C(=O)O` [D-Glutamic acid]?
Answer: area under OmniLog respiration curve [1, 5]: 57.1 ± 89; DuctApe activity index [2, 5]: 0.667 (inactive)

Question: How did the “area under OmniLog respiration curve” value [1, 3] turn out when `C/C=C/C=C/C(=O)O` [Sorbic acid] was run?
Answer: 7.09 ± 4.1

Question: And the DuctApe activity index [2, 3]?
Answer: 0 (inactive)

Question: For `OC[C@H]1O[C@@](CO)(O[C@H]2O[C@H](CO)[C@@H](O)[C@H](O)[C@H]2O)[C@@H](O)[C@@H]1O` [Sucrose], which “area under OmniLog respiration curve” value [1, 6] is on record?
Answer: 634 ± 420

Question: And the DuctApe activity index [2, 6]?
Answer: 1.67 (inactive)

Question: For `CS(=O)(=O)O` [Methane Sulfonic acid], which “area under OmniLog respiration curve” value [1, 4] is on record?
Answer: 5490 ± 300

Question: And the DuctApe activity index [2, 4]?
Answer: 6.67 (active)

Question: `NCC(=O)N1CCC[C@H]1C(=O)O` was tested. Which “area under OmniLog respiration curve” value [1, 9] did it give?
Answer: 7860 ± 920

Question: And the DuctApe activity index [2, 9]?
Answer: 8 (active)

Question: Which results are given for `O=S(O)(O)=S` [Thiosulfate]?
Answer: area under OmniLog respiration curve [1, 4]: 6770 ± 170; DuctApe activity index [2, 4]: 7 (active)

Question: For `N[C@@H](CS)C(=O)O` [L-Cysteine], which “area under OmniLog respiration curve” value [1, 5] is on record?
Answer: 9700 ± 1400

Question: And the “area under OmniLog respiration curve” value [1, 4]?
Answer: 7230 ± 260

Question: And the DuctApe activity index [2, 5]?
Answer: 8.67 (active)

Question: What about the DuctApe activity index [2, 4] of the same molecule?
Answer: 7.33 (active)

Question: For `NCCCCN` [Putrescine], which “area under OmniLog respiration curve” value ([1]; nutrient role: C-Source, amine) is on record?
Answer: 13.7 ± 8.1

Question: What about the “area under OmniLog respiration curve” value [1, 5] of the same molecule?
Answer: 31.6 ± 46

Question: And the DuctApe activity index ([2]; nutrient role: C-Source, amine)?
Answer: 0 (inactive)

Question: And the DuctApe activity index [2, 5]?
Answer: 0 (inactive)

Question: `CC(=O)N[C@@H](CO)[C@@H](O)[C@H](O)[C@H](O)CO` [N-Acetyl-D-Glucosaminitol] was tested. Which “area under OmniLog respiration curve” value [1, 6] did it give?
Answer: 4.72

Question: And the DuctApe activity index [2, 6]?
Answer: 0 (inactive)

Question: Which “area under OmniLog respiration curve” value [1, 4] does the source give for `NCCS(=O)O` [Hypotaurine] here?
Answer: 7620 ± 90

Question: What about the DuctApe activity index [2, 4] of the same molecule?
Answer: 8 (active)

Question: `OCC1(O)OC[C@@H](O)[C@@H](O)[C@H]1O` (stereo partly drawn) [D-Psicose] was tested. Which “area under OmniLog respiration curve” value [1, 6] did it give?
Answer: 3500 ± 700

Question: And the DuctApe activity index [2, 6]?
Answer: 4 (active)

Question: How did the “area under OmniLog respiration curve” value [1, 10] turn out when `CC(O)CO` (stereo not given) [1,2-Propanediol] was run?
Answer: 123 ± 100

Question: And the DuctApe activity index [2, 10]?
Answer: 1.33 (inactive)

Question: For `N[C@@H](CCO)C(=O)O` [L-Homoserine], which “area under OmniLog respiration curve” value [1, 9] is on record?
Answer: 4.72

Question: And the “area under OmniLog respiration curve” value [1, 5]?
Answer: 546 ± 600

Question: And the DuctApe activity index [2, 9]?
Answer: 0 (inactive)

Question: And the DuctApe activity index [2, 5]?
Answer: 1.33 (inactive)

Question: How did the “area under OmniLog respiration curve” value [1, 6] turn out when `OCc1ccccc1O[C@@H]1O[C@H](CO)[C@@H](O)[C@H](O)[C@H]1O` [Salicin] was run?
Answer: 4.72

Question: What about the DuctApe activity index [2, 6] of the same molecule?
Answer: 0 (inactive)

Question: With `OC[C@H]1OC(O)[C@@H](O)[C@@H](O)[C@@H]1O` (stereo partly drawn) [D-Mannose] as the molecule, how does the “area under OmniLog respiration curve” value [1, 6] read?
Answer: 8430 ± 440

Question: And the DuctApe activity index [2, 6]?
Answer: 8 (active)
